M1 agonist = M1 muscarinic receptor agonism | CHO-M1 cells, Fluo-4 calcium fluorescence, agonist mode; stronger effect = higher value | B-score at 10 µM | 64,000 compounds, 3% hits;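 active means fluorescence rise, raw or as B-score row- and column-corrected plate score, outside the 99.7% band of its plate's samples, either direction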
PLAP act = activators of human placental alkaline phosphatase. P05187. purified PLAP enzyme, luminescent substrate read-out; stronger effect = higher value. activation fold at 20 µM. 96,000 compounds, 1.2% hits; in the data active means activation fold above about 2
Cav3 T inh = inhibitors of human Cav3.2 T-type calcium channel. O95180. Cav3.2-expressing cells, Fluo-4 calcium fluorescence FDSS; stronger effect = lower value. B-score at 10 µM. 100,000 compounds, 4% hits;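 active means single-dose well whose peak fluorescence ratio is a statistical outlier from its plate by either plate-standardised score or position-corrected B-score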
M1 antag = antagonists of rat M1 muscarinic receptor; P08482; CHO-M1 cells, Fluo-4 calcium, ACh EC80 antagonist mode; stronger effect = lower value; B-score at 10 µM; 64,000 compounds, 3.4% hits; AID 628;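 active means calcium fluorescence response, raw or row-and-column corrected B-score, differing from the plate sample mean either way at a set confidence level, mostly lower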
Target sequence (P08482 whole entry, looked up): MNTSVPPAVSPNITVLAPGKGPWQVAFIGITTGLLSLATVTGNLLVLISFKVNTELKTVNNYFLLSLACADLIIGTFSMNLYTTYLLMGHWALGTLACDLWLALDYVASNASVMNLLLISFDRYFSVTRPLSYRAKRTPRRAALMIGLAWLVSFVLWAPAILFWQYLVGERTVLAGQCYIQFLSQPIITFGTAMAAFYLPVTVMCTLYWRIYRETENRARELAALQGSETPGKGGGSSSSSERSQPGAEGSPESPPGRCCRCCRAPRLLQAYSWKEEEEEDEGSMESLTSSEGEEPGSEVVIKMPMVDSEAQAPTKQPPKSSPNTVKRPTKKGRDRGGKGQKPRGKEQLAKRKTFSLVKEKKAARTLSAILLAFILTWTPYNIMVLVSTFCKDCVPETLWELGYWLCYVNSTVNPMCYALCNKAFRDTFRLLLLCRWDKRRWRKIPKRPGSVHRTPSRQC
The depositor's hits bear a star; · = not tested or not shown. Most compounds without a hit are left out; they make up all but 7.6% or so of the library.

SMILES	M1 agonist	PLAP act	Cav3 T inh	M1 antag
COc1cccc(NC(=O)C(=O)N/N=C/c2cc(C)n(-c3ccc(Cl)c(Cl)c3)c2C)c1	·	1.6	-5.6*	·
O=c1[nH]c2c(cc1CNCCN1CCOCC1)c(-c1cccc(F)c1)nn2-c1ccccc1	-0.35	2*	·	-0.39
CCOC(=O)c1c(C)n(C)c2ccc(OC)c(NC(=O)CN3CCN(C4CCCCC4)CC3)c12	·	2*	0.39	·
CN(C)c1oc(-c2ccccc2Cl)nc1P(=O)(c1ccccc1)c1ccccc1	·	1.6	-7.3*	·
CCc1nc(SCC(=O)c2cc(C)ccc2C)n[nH]1	0.72	2.3*	0.078	0.016
Cc1cc(C)c(NC(=O)CS(=O)CC(=O)NC2CCCc3ccccc32)c(C)c1 (stereo not drawn)	·	0.8	-0.78	·
c1ccc(-c2nc3nc4ccccc4nc3n2Cc2ccco2)cc1	1.1	1.3	-2.3	-0.14
CCOc1ccc(C2C(C#N)=C(N)SC(N)=C2C#N)cc1OC	64*	1.9	-0.15	1
Cn1c(OCc2ccc3c(c2)OCO3)nc2c1c(=O)n(Cc1cccc(Cl)c1)c(=O)n2C	0.048	·	-0.78	-0.51
COc1ccc(OC)c(-n2c(C)ccc2-c2ccc(S(C)(=O)=O)cc2)c1	·	1.9	-0.71	·
CC(=O)c1c(C)[nH]c(C(=O)CSc2nc3ccc(C)cc3[nH]2)c1C	·	1.7	-0.035	·
O=C(Nc1nnc(SCc2ccc(F)cc2)s1)C1Cc2ccccc2CN1C(=O)c1ccco1 (stereo not drawn)	·	1.2	-5.7*	·
CCOc1ccc(C2=NNC(c3cccs3)=Nc3ccc(OC)cc32)cc1	·	·	-4.9*	·
CCOc1cccc(NC(=O)C2CC(=O)N(C)C(=Nc3cccc(F)c3)S2)c1 (stereo not drawn)	·	0.9	-4.7*	·
Cc1ccc(CNC(=O)c2ccc(CN3CCOCC3)cc2)cc1	-0.052	1.4	1.5	0.39
CC(C)(C)C(=O)COC(=O)CNC(=O)c1ccc(Oc2ccccc2)cc1	·	0.9	-3.7*	·
Cc1nc(CSc2ccc(Cl)cc2)cc(N2CCOCC2)n1	·	1	-0.41	·
Cn1cccc1Cc1nnc(SCC(=O)Nc2ccc(F)cc2)n1CCc1ccccc1	2.1	1.6	-7.4*	0.19
Cc1ccccc1OCCCC(=O)NCc1ccco1	·	1	-0.039	·
Cc1ccc2c(c1)nnn2C1CCN(C(=O)C2CCCCC2)CC1	-1.2	1.4	-0.029	0.28
CCn1c(COc2ccccc2C)nnc1SCC(=O)N1CCN(c2ccccc2)CC1	·	1.6	-2	·
S=C1N(c2ccccc2)C(c2ccc(Cl)cc2)N2CCCN12 (stereo not drawn)	·	1	-4.8*	·
CCCCCn1nc(-c2ccccc2)c2nc3ccccc3nc21	·	1.1	-7.3*	·
Cc1c(Cl)cccc1NC(=S)NCCC(c1ccccc1)c1ccccc1	·	·	-6.9*	·
COc1ccccc1/C=C1\SC(=O)N(CCC(=O)NNC(=O)c2ccccc2Cl)C1=O	·	0.8	0.46	·
SMILES	M1 agonist	PLAP act	Cav3 T inh	M1 antag
CN(C)c1nc(C(N)=O)nc(N2CCOCC2)n1	·	0.9	1.3	·
Cc1cccc(OCCCCc2c(C)n[nH]c2C)c1C	-1.1	2.4*	-3.1	-0.43
Cc1cc(C(=O)CSc2nnc(-c3ccccc3F)o2)c(C)n1Cc1cccs1	-0.61	1.4	-4.9*	-0.33
O=C(NC(NC(=S)Nc1ccc(Cl)cc1Cl)C(Cl)(Cl)Cl)c1cccc([N+](=O)[O-])c1 (stereo not drawn)	·	1.2	-4.9*	·
CN1CC(c2ccccc2)C2(SC(=S)N(Cc3ccco3)C2=O)C12C(=O)Nc1ccccc12 (stereo not drawn)	·	1	-4.7*	·
Cc1ccc(-c2csc3ncnc(SCC(=O)Nc4nnc(C)s4)c23)cc1	·	1.1	0.001	·
CCOc1ccc(NC2=NCC(=O)N2Cc2cccs2)cc1	·	1.1	-0.046	·
C/C(=N\NC(=O)C1COc2ccccc2O1)c1ccc(C)o1 (stereo not drawn)	·	2*	-1.2	·
COc1ccc(S(=O)(=O)N2CCOC2CNC(=O)C(=O)NCCCn2ccnc2)cc1OC (stereo not drawn)	·	·	2.2	·
CCNC(=S)NNC(=O)c1cc(-c2ccccc2C)nc2ccccc12	·	1.2	0.025	·
Cc1cc2c(cc(C(=O)NCc3cccnc3)n2Cc2ccc(Cl)cc2)o1	-0.12	1.2	-2.3	-0.022
COc1cccc(NC(=O)CSc2nnc(-c3ccoc3C)n2-c2ccccc2)c1	·	0.9	-6.2*	·
CCC(c1nnnn1Cc1ccco1)N1CCN(c2cc(Cl)ccc2C)CC1 (stereo not drawn)	0.07	1.6	-5.8*	0.081
COc1cccc(CNC(=O)CSCc2cnn(-c3ccccc3)c2-n2cccc2)c1	·	4.2	-5.3*	·
COc1ccc(S(=O)(=O)N(C)CC(=O)Nc2ccc(C(F)(F)F)cc2)cc1Cl	·	1	0.96	·
CCCCOCP(=O)(CCCC)COCCCC	-0.15	1.1	-1.1	-0.38
Cc1ccc(Cn2nnc3c(=O)[nH]c(C(=O)NCc4ccco4)nc32)cc1	0.37	2*	-0.8	-0.54
O=C(Nc1ccn(Cc2ccccc2F)n1)c1ccc(COc2cccc(Br)c2)cc1	·	1.1	-7.3*	·
COc1ccc(-n2c(C)n[nH]c2=O)cc1OC	·	0.8	-0.58	·
Cc1nn(C)c(C)c1S(=O)(=O)N(CC(=O)N1CCc2ccccc2C1)c1ccc(C(C)C)cc1	·	1.4	-4.8*	·
CC(NC(=O)c1cc2sccc2n1C)c1ccc2c(c1)OCCO2 (stereo not drawn)	0.086	1.6	·	0.32
CC[C@H](C)/C=C(C)/C=C/C(=O)Cc1cc(O)c(C)c(O)c1C=O	·	·	-3.6*	·
CCOc1cc(-c2cc(-c3ccc(N)cc3)nc(N)c2C#N)ccc1O	0.0068	0.9	0.19	-0.16
CN(C)c1ccc(CN(C(=O)C2COc3ccccc3O2)C2CCS(=O)(=O)C2)cc1 (stereo not drawn)	1.2	1.1	0.35	0.31
CCN1CCN(C(=O)CN(C)S(=O)(=O)c2ccc(OC)c(C)c2)CC1	·	1.6	-4.1	·
SMILES	M1 agonist	PLAP act	Cav3 T inh	M1 antag
O=C(CSc1ccc2nnc(-c3ccccn3)n2n1)Nc1ccc2c(c1)OCO2	0.1	0.9	1.3	0.12
Cc1ccc(N2C(=O)N(CC(=O)NCc3ccc(Cl)cc3)C(=O)C2C)cc1 (stereo not drawn)	·	1	-5.2*	·
Cc1cc(Nc2ccc(Cl)cc2)n(-c2ccccc2)n1	·	0.9	0.63	·
O=C1CC(SCc2nc3ccccc3[nH]2)C(=O)N1c1cccc(F)c1 (stereo not drawn)	0.23	0.7	·	0.17
c1ccc(Cc2nnc3n2CCCCC3)cc1	-0.51	0.9	-1.3	-0.11
COc1ccc(CN(Cc2nc3ccccc3c(=O)[nH]2)C(=O)NC2CCCCC2)cc1	-0.16	0.9	0.7	-0.09
COc1cccc(C2CC(C(F)(F)F)n3ncc(C(=O)O)c3N2)c1 (stereo not drawn)	-0.25	0.9	0.035	-0.55
Cc1cc(C)n2nc(SCc3nnc(SCc4ccccc4C)s3)nc2n1	·	1.5	-1.2	·
O=C(COC(=O)c1cccc(NC(=O)c2ccco2)c1)c1ccc(Br)cc1	-0.4	0.8	-1.2	0.029

Screening data as filed in PubChem BioAssay.
